Data on 39 compounds can be found in PubChem BioAssay.

Potency and affinity values are given separately. Calls of active or inactive are those of the source. A call without a number means that no potency is given here. The rule behind the calls is not given here.

This test can be described thus: toxicity toward HepG2 liver cells – cell-based, plate reader, cherry-pick, antagonist series, cytotoxicity control, dose response (AID 743416). The following applies: series mostly up to 26 µM.
On to `c1ccc(-c2cn3c4c(sc3n2)CCCC4)cc1`, for which the compound was classed as inactive.

As for `CN(C)c1cccc(C(=O)Nc2nc3ccccc3[nH]2)c1`, the compound was called inactive.

With `Cc1ccccc1C(=O)Nc1ccc2c(c1)OCCO2`, the call was inactive.

As for `Cc1ccc(S(=O)(=O)N(C)C[C@H]2Oc3c(cccc3N(C)C)C(=O)N([C@@H](C)CO)C[C@@H]2C)cc1`, the outcome was inactive.

On to `COc1cccc(NC(=O)Nc2cccc(C(=O)O)c2)c1`, for which the result was inactive.

Take `CCc1cc(-c2ccc3c(c2)COc2c4ccccc4nn2-3)on1`: the compound was called inactive.

Regarding `O=C(NCCc1ccc(Cl)cc1)c1ccc2c(c1)OCCO2`, the outcome was inactive.

Turning to `COc1ccc(Nc2ncc(F)c(N3CCOCC3)n2)cc1`, the compound was classed as inactive.

With `Cc1cccc(-c2ccc([C@H]3[C@@H](CO)N4CCCCN(C(=O)c5ccc6c(c5)OCO6)C[C@@H]34)cc2)c1`, the result was inactive.

`Cc1ccc(S(=O)(=O)Nc2ccc3c(c2)CC(=O)N([C@H](C)CO)C[C@H](C)[C@H](CN(C)Cc2ccc(Cl)c(Cl)c2)O3)cc1`: the result was inactive.

On to `Cc1cnc(NC(=O)COc2ccccc2Cl)s1`, for which the compound was called inactive.

On to `COc1cc(SC)ccc1C(=O)Nc1nc(C)cs1`, for which the call was inactive.

Take `C[C@H](CO)N1C[C@H](C)[C@H](CN(C)C(=O)Nc2cccc3ccccc23)OCCCC[C@H](C)Oc2ccc(NC(=O)CCC(F)(F)F)cc2C1=O`: the result was inactive.

With `Cc1csc(NC(=O)c2ccc(N3CCCC3=O)cc2)n1`, the compound was classed as inactive.

For `COc1ccc(-n2cc(C(=O)c3ccccc3O)cn2)cc1`, the compound was called inactive.

For the compound `Cc1cccc(-c2ccc([C@H]3[C@@H](CO)N4CCCCN(C(=O)c5ccncc5)C[C@@H]34)cc2)c1`, the outcome was inactive.

Take `N#C[C@@H]1[C@H](c2ccc(C#CC3CCCCC3)cc2)[C@@H](CO)N1C(=O)c1cccc(F)c1`: the call was inactive.

Consider `Cc1ccc(-n2[nH]c(=O)c(-c3ccccn3)c2C)cc1`, for which the compound was called inactive.

For the compound `Cc1ccc2nc(-c3ccc(NC(=O)C4CCCO4)cc3)[nH]c2c1` (centres undefined), the outcome was inactive.

Consider `C[C@H](CO)N1C[C@H](C)[C@H](CN(C)S(=O)(=O)c2ccc(C(F)(F)F)cc2)OCc2ccccc2-c2c(n(C)c3ccccc23)C1=O`, for which the outcome was inactive.

As to `N#Cc1cccc(-c2ccc(C3[C@@H]4CN(C(=O)c5ccccn5)C[C@H]3N4)cc2)c1` (some centres undefined), the result was inactive.

Take `Nc1nccc(-c2cc(-c3ccc(Cl)cc3Cl)no2)n1`: the result was inactive.

In the case of `COc1ccc(S(=O)(=O)N(C)C[C@@H]2OCCCC[C@H](C)Oc3ccc(NS(=O)(=O)c4ccc(F)cc4)cc3C(=O)N([C@@H](C)CO)C[C@@H]2C)cc1`, the call was inactive.

`O=C(Nc1ccc(Cl)cc1)Nc1cccc(C(=O)O)c1`: the result was inactive.

Consider `C[C@H]1CCCCO[C@@H](CN(C)C(=O)Nc2ccc(F)cc2)[C@@H](C)CN([C@@H](C)CO)C(=O)c2cc(NC(=O)C3CCCCC3)ccc2O1`, for which the outcome was inactive.

`CC1CCCN(c2ncnc3c2cnn3-c2ccc(Cl)cc2)C1` (centres undefined): the call was inactive.

In the case of `CN(C(=O)COC(=O)c1nc(Cl)c(Cl)c(Cl)c1Cl)C1CCS(=O)(=O)C1` (centres undefined), the outcome was inactive.

Consider `N#C[C@@H]1[C@H](c2ccc(C#CC3CCCCC3)cc2)[C@@H](CO)N1S(=O)(=O)c1ccccc1`, for which the compound was classed as inactive.

With `COc1ccccc1N(Cc1ccccc1)S(=O)(=O)c1cccc(C(=O)Nc2cc(C)ccn2)c1`, the call was inactive.

On to `CN1CCN(c2ccc(NC(=O)N3CCc4ccccc43)cc2)CC1`, for which the compound was classed as inactive.

Regarding `Cc1ccc(C#N)c(SCc2nnc(-c3ccc(Cl)cc3)o2)n1`, the result was inactive.

As for `CCOc1ccc(-c2cnc3ccccc3n2)cc1`, the call was inactive.

In the case of `COCCn1c(C)cc(C(=O)CSc2nnc3ccccn23)c1C`, the result was inactive.

With `CN1c2ccc(-c3ccc(F)cc3)cc2[C@H]2[C@H](CCN2C(=O)Nc2ccc(F)cc2)[C@H]1CO`, the result was inactive.

As to `CCOc1ccc(-n2cc(-c3ccccc3)c3c(N4CCOCC4)ncnc32)cc1`, the result was inactive.

For `O=C(Nc1ccc(Cl)cc1)Nc1ccccc1C(=O)O`, the outcome was inactive.

`COCCOc1cc(NCc2ccccc2)c2ncn(C(C)C)c2c1`: the call was inactive.

As to `CCCc1nc(SCC(=O)N2CCC(Cc3ccccc3)CC2)c2c(=O)n(C)c(=O)n(C)c2n1`, the call was inactive.

On to `COc1ccc(S(=O)(=O)N(C)C[C@@H]2OCCCC[C@H](C)Oc3ccc(NS(=O)(=O)c4ccc(Cl)cc4)cc3C(=O)N([C@@H](C)CO)C[C@@H]2C)cc1`, for which the result was inactive.
